From PubChem BioAssay
MITF inh = inhibitors of human MITF. O75030. AlphaScreen MITF homodimerization, bead proximity signal. inhibition, % at 2.6 µM. actives 0.91% (n = 650,000); in the data active = inhibition above about 50%;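 also: 0% = vehicle wells with protein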
GPR151 ag = activates the human receptor GPR151; actives 1% (n = 650,000); PathHunter beta-arrestin GPR151 cells, luminescence; Q8TDV0; activation, % at 11.2 µM; in the data active = activation above about 4.9%;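 also: 0% = median of compound wells and 100% = cells with positive control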
Target sequence (Q8TDV0 whole entry, looked up): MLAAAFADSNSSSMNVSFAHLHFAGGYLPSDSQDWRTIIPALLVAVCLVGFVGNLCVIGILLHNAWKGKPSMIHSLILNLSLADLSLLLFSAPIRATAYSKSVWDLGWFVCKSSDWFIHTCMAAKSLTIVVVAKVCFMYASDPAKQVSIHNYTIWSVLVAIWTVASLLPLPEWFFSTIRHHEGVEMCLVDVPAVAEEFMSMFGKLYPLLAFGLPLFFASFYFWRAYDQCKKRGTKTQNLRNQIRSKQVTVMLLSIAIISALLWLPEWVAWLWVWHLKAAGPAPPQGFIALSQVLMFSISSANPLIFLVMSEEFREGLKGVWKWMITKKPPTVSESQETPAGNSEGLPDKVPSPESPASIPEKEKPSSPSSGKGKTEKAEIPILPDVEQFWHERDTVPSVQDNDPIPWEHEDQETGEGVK
TEAD-YAP inh = TEAD-YAP interaction inhibition | HEK-TIYL cells, TEAD-Gal4/YAP UAS-luciferase luminescence | inhibition, % at 9.12 µM | actives 1.4% (n = 640,000) | AID 1259422; in the data active = inhibition above about 32%;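 also: 0% = median of test compound wells and 100% = reference inhibitor wells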
FBW7 act = activators of human E3 ligase FBW7; Q969H0; AlphaScreen FBW7–phospho-cyclin E peptide binding, activator screen; normalized activity (activation), % at 26.1 µM; actives 0.13% (n = 650,000); in the data active = normalized activity above about 1.9%;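 also: purified mutant Fbw7 with reduced substrate affinity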
Active calls of the source: *. An excerpt weighted towards active compounds, which were near 3.5% of everything screened.

For Cc1ccc(S(=O)(=O)N(CC(N)=O)c2ccc(Cl)cc2C)cc1 the results were MITF inh -23, GPR151 ag 0, TEAD-YAP inh 3 and FBW7 act 0.
Screening O=C(CSc1ccc2nnc(-c3ccncc3)n2n1)NCCc1ccccc1 returned MITF inh 5, GPR151 ag 0, TEAD-YAP inh -2 and FBW7 act 2.0*.
`COc1cc(C2NC(=O)CCC2[N+](=O)[O-])cc(Br)c1O` (stereo not drawn) gave MITF inh 5, GPR151 ag 0, TEAD-YAP inh 0 and FBW7 act 0.
O=C(N/C(=C/c1ccc(Cl)cc1)C(=O)N1CCOCC1)c1ccccc1 was read as MITF inh -2, GPR151 ag 2, TEAD-YAP inh 3 and FBW7 act 0.
CCOC(=O)c1c(C)nc(Nc2nc3ccccc3o2)nc1-c1ccccc1 was read as MITF inh -6, GPR151 ag 2, TEAD-YAP inh -5 and FBW7 act 0.
Screening O=c1oc2ccc3ccccc3c2cc1-c1nnc(-c2ccc(Br)cc2)o1 returned MITF inh 9, GPR151 ag 0, TEAD-YAP inh 2 and FBW7 act 0.
`c1ccc(Oc2ccc(Nc3nc(N4CCc5ccccc5C4)nc4c3ncn4C3CCCCC3)cc2)cc1` gave MITF inh 6, GPR151 ag 2, TEAD-YAP inh 1 and FBW7 act 0.
COC(=O)c1ccc(N/C=C/C(=O)c2cccs2)cc1 was read as MITF inh -8, GPR151 ag -5, TEAD-YAP inh 53* and FBW7 act 0.
For COc1cc(NC(=O)c2ccc(-c3ccc(N4CCN(C)CC4)cc3)s2)cc(OC)c1OC the results were MITF inh 10, GPR151 ag 0, TEAD-YAP inh 62* and FBW7 act 0.
CCC1CCCCN1C(=O)CSc1nc(C)nc2sc(C)c(C)c12 (stereo not drawn) was read as MITF inh 13, GPR151 ag -1, TEAD-YAP inh -2 and FBW7 act 1.
`NC(=O)c1ccc(-c2nc(NCCc3ccc(O)cc3)c3ncn(C4CCCCC4)c3n2)cc1` gave MITF inh 0, GPR151 ag 1, TEAD-YAP inh 44* and FBW7 act 0.
COc1ccc(C(c2ccccn2)N(C)C(=O)C2CCN(C(=O)C(C)(C)C)CC2)cc1 (stereo not drawn) was read as MITF inh -16, GPR151 ag -1, TEAD-YAP inh 3 and FBW7 act 0.
Screening O=C(Nc1ccc(O)cc1)c1ccccc1Cl returned MITF inh 0, GPR151 ag -1, TEAD-YAP inh 52* and FBW7 act 0.
O=C(Nc1ccc(I)cc1)c1cccc(S(=O)(=O)N2CCOCC2)c1 was read as MITF inh 12, GPR151 ag 2, TEAD-YAP inh 8 and FBW7 act 0.
O=Cc1s/c(=N\S(=O)(=O)c2ccccc2)n(CCCCl)c1Cl was read as MITF inh 0, GPR151 ag -2, TEAD-YAP inh 45* and FBW7 act 0.
O=C(NCc1ccccc1)c1ccnc(Nc2ccc(N3CCOCC3)cc2)c1 was read as MITF inh 21, GPR151 ag 0, TEAD-YAP inh 1 and FBW7 act 0.
For COCCOC(=O)C1=C(C)NC2=C(C(=O)CC(c3cccs3)C2)C1c1cccs1 (stereo not drawn) the results were MITF inh -17, GPR151 ag 0, TEAD-YAP inh -5 and FBW7 act 0.
`Cc1ccc(Nc2ccc3nonc3c2[N+](=O)[O-])cc1C` gave MITF inh 6, GPR151 ag 0, TEAD-YAP inh 1 and FBW7 act 0.
Screening CC(C)(C)c1ccc(-c2noc(CCC(=O)NC3CCCC3)n2)cc1 returned MITF inh 8, GPR151 ag 1, TEAD-YAP inh 64* and FBW7 act 0.
For Cc1ccnc(NC(c2ccc(F)cc2)c2ccc3cccnc3c2O)c1 (stereo not drawn) the results were MITF inh 17, GPR151 ag -1, TEAD-YAP inh 73* and FBW7 act -2.
`COc1cc(NS(=O)(=O)c2ccc(NC(C)=O)cc2)c(OC)cc1Cl` gave MITF inh 6, GPR151 ag 0, TEAD-YAP inh 52* and FBW7 act 0.
For O=C1C(=O)N(CC(Br)CBr)c2ccccc21 (stereo not drawn) the results were MITF inh -6, GPR151 ag -1, TEAD-YAP inh -4 and FBW7 act 0.
`Cc1ccc2sc(-c3ccc(NC(=O)C(C)(C)C)cc3)nc2c1` gave MITF inh -5, GPR151 ag 0, TEAD-YAP inh 37* and FBW7 act 0.
`Cn1nc(CC(=O)Nc2cccc(C(F)(F)F)c2)c2ccccc2c1=O` gave MITF inh 1, GPR151 ag 3, TEAD-YAP inh 42* and FBW7 act 0.
For CCn1c(=O)cc(SCC(=O)NCc2cccs2)c2ccccc21 the results were MITF inh 13, GPR151 ag 0, TEAD-YAP inh 43* and FBW7 act 0.
`COc1ccc(C(=O)N2CCN(c3ccccn3)CC2)cc1OC` gave MITF inh 11, GPR151 ag 0, TEAD-YAP inh -18 and FBW7 act 1.
Screening O=S(=O)(NCc1cn2ccsc2n1)c1ccc(Oc2ccccc2)cc1 returned MITF inh -8, GPR151 ag 0, TEAD-YAP inh 35* and FBW7 act 0.
`COc1ccc(OC)c(-c2cc(C#N)on2)c1` gave MITF inh -2, GPR151 ag 0, TEAD-YAP inh -1 and FBW7 act 0.
For CSc1ccc(C2Nc3ccc(C(=O)c4ccccc4)cc3NC3=C2C(=O)CCC3)cc1 (stereo not drawn) the results were MITF inh -12, GPR151 ag 0, TEAD-YAP inh 43* and FBW7 act 0.
Screening Cn1cc(-c2ccnc(NC(=O)Cc3ccc(F)cc3)c2)cn1 returned MITF inh -18, GPR151 ag 1, TEAD-YAP inh 48* and FBW7 act 0.
`Cc1ccccc1-n1ncc(C(C)NC(=O)c2c(C)nc3sccn23)c1C` (stereo not drawn) gave MITF inh -4, GPR151 ag 0, TEAD-YAP inh 59* and FBW7 act 1.
NNC(=O)C(Cc1ccc(O)cc1)NC(=O)C(CO)NC(=O)OCc1ccccc1 (stereo not drawn) was read as MITF inh 9, GPR151 ag -1, TEAD-YAP inh 13 and FBW7 act 2.1*.
`CC1=C(C(=O)OC2CCCCC2)C(c2ccc(F)cc2)C2=C(CC(c3ccccc3)CC2=O)N1` (stereo not drawn) gave MITF inh 14, GPR151 ag 0, TEAD-YAP inh 9 and FBW7 act 1.9*.
CCN(CC)c1cc(C)nc(Nc2ccc(NC(=O)C(C)C)cc2)n1 was read as MITF inh 13, GPR151 ag -1, TEAD-YAP inh 48* and FBW7 act 0.
Screening CCOC(=O)c1sc(N)c(C(=O)Nc2ccccc2OC)c1C returned MITF inh 2, GPR151 ag 0, TEAD-YAP inh 54* and FBW7 act 0.
COC(=O)Nc1ccc(SCC(=O)c2ccccc2)cc1 was read as MITF inh 3, GPR151 ag 2, TEAD-YAP inh -2 and FBW7 act 0.
